Results on five compounds are retold here after PubChem BioAssay (NCI).

Experiment [1] can be described thus: NCI Yeast Anticancer Drug Screen. Data for the rad50 strain (AID 155).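 Also: 0% = growth of vehicle-only cultures of the same strain.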 The following applies: S. cerevisiae rad50 strain growth inhibition, stronger effect = higher value. The gist of the method: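 Cells are treated with compound, grown, and their growth is then scored against vehicle-only cultures of the same repair-deficient yeast strain.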
Experiment [2] is described as follows: NCI Yeast Anticancer Drug Screen. Data for the mec2-1 strain (AID 157). Particulars: S. cerevisiae mec2-1 strain, stronger effect = higher value. The gist of the method: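 mec2-1 yeast strain, carrying an alteration in DNA damage repair or cell cycle control, was exposed to compounds; growth inhibition was measured relative to vehicle-treated controls.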
Experiment [3] can be described thus: NCI Yeast Anticancer Drug Screen. Data for the sgs1 mgt1 strain (AID 161).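 Also: 0% = growth of cultures given vehicle only.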 The following applies: S. cerevisiae sgs1 mgt1 strain, stronger effect = higher value. The gist of the method:
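Compounds are added to genetically altered yeast, and growth is compared with cultures given vehicle alone to give percent inhibition.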

A short description of experiment [4]: NCI Yeast Anticancer Drug Screen. Data for the cln2 rad14 strain (AID 165).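 Also: 0% = growth equal to vehicle treated cultures.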 Particulars: S. cerevisiae cln2 rad14 strain, stronger effect = higher value. The gist of the method: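 Yeast carrying cln2 and rad14 alterations (cell cycle control and DNA damage repair) were exposed to compounds. Growth inhibition was measured against vehicle-treated controls.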
Experiment [5] is described as follows: NCI Yeast Anticancer Drug Screen. Data for the bub3 strain (AID 167). The following applies: S. cerevisiae bub3 mutant strain, stronger effect = higher value. The gist of the method: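 Part of a panel of yeast mutants defective in DNA damage repair or cell cycle regulation. Each strain is grown with compound, and inhibition is calculated relative to solvent-treated cultures.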

Experiment [6] is described as follows: NCI Yeast Anticancer Drug Screen. Data for the mlh1 rad18 strain (AID 175). The following applies: S. cerevisiae mlh1 rad18 strain growth inhibition, stronger effect = higher value. The gist of the method: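 Growth inhibition of the yeast strain was measured after compound exposure and expressed relative to vehicle-treated controls. The strain carries defined defects in DNA damage repair.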

[7] abbreviates: at 5.0 µM (retest, dose inferred, filed as 0.5).
Setting [8] is: at 50.0 µM (retest, dose inferred, filed as 5.0).

Values joined by “and” are separate entries in the source; they are usually repeats but may differ in a detail not shown here. Equal entries are not always repeated. Compounds without any hit were thinned out: in the full panel of roughly 79,000, 15% have a hit. Some structures have more than one record in an assay (separate samples or runs), and their calls can disagree. Active and inactive are the calls of the source. Rule as the data show it: active = growth inhibition above about 70%; inactive = the rest.

Regarding `CNC1=C(C)C(=O)C2=C(C1=O)C(COC(N)=O)C1(O)C3C(CN21)N3C` (stereo not given), the growth inhibition in experiment [1] (setting [7]) was 13% (inactive); in experiment [1] (setting [8]), 83% (active); in experiment [1] (at 50.0 µM), 72% (active); in experiment [2] (setting [7]), 20% (inactive); in experiment [2] (setting [8]), 90% (active); in experiment [2] (at 50.0 µM), 74.9% (active). The growth inhibition in experiment [3] (setting [7]) is 19% (inactive); in experiment [3] (setting [8]), 78% (active); in experiment [3] (at 50.0 µM), 69.8% (inactive); in experiment [4] (setting [7]), 9% (inactive); in experiment [4] (setting [8]), 84% (active); in experiment [4] (at 50.0 µM), 61.4% (inactive). Further, the growth inhibition is 3% (inactive) in experiment [5] (setting [7]); 59% (inactive) in experiment [5] (setting [8]); 52.2% (inactive) in experiment [5] (at 50.0 µM); 47% (inactive) in experiment [6] (setting [7]); 95% (active) in experiment [6] (setting [8]); 83% (active) in experiment [6] (at 50.0 µM).
In the case of `ClC1=C(Cl)C2(Cl)C3CC4OC4C=CC3C1(Cl)C2(Cl)Cl` (stereo not given), the growth inhibition in experiment [1] (setting [7]) was 7% (inactive) and 4% (inactive); in experiment [1] (setting [8]) it was 93% (active) and 96% (active); in experiment [1] (at 50.0 µM) it was 96.3% (active) and 39.2% (inactive); in experiment [2] (setting [7]) it was 12% (inactive) and 5% (inactive); in experiment [2] (setting [8]), 97% (active) and 98% (active); in experiment [2] (at 50.0 µM), 97.3% (active) and 39% (inactive). The growth inhibition in experiment [3] (setting [7]) is 10% (inactive) and 3% (inactive); in experiment [3] (setting [8]) it was 96% (active) and 98% (active); in experiment [3] (at 50.0 µM) it was 96.8% (active) and 73.6% (active); in experiment [4] (setting [7]), 0% (inactive); in experiment [4] (setting [8]), 96% (active); in experiment [4] (at 50.0 µM), 95.3% (active) and 47.4% (inactive). Further, the growth inhibition in experiment [5] (setting [7]) is 2% (inactive) and 5% (inactive); in experiment [5] (setting [8]), 96% (active) and 97% (active); in experiment [5] (at 50.0 µM) it was 97.1% (active) and 26.6% (inactive); in experiment [6] (setting [7]), 8% (inactive) and 2% (inactive); in experiment [6] (setting [8]), 96% (active); in experiment [6] (at 50.0 µM), 95.3% (active) and 60.9% (inactive).
With `CCC1(O)C(=O)OCc2c1cc1n(c2=O)Cc2cc3cc([N+](=O)[O-])ccc3nc2-1` (stereo not given), the growth inhibition was 76% (active) in experiment [1] (setting [7]); 95% (active) in experiment [1] (setting [8]); 77.9% (active) in experiment [1] (at 50.0 µM); 10% (inactive) in experiment [2] (setting [7]); 46% (inactive) in experiment [2] (setting [8]); 43.4% (inactive) in experiment [2] (at 50.0 µM). Moreover, the growth inhibition in experiment [3] (setting [7]) was 21% (inactive); in experiment [3] (setting [8]), 33% (inactive); in experiment [3] (at 50.0 µM), 24.9% (inactive); in experiment [4] (setting [7]), 14% (inactive); in experiment [4] (setting [8]), 8% (inactive); in experiment [4] (at 50.0 µM), -2.9% (inactive). The growth inhibition was 13% (inactive) in experiment [5] (setting [7]); 10% (inactive) in experiment [5] (setting [8]); -21.3% (inactive) in experiment [5] (at 50.0 µM); 10% (inactive) in experiment [6] (setting [7]); 32% (inactive) in experiment [6] (setting [8]); 59.5% (inactive) in experiment [6] (at 50.0 µM).
Regarding `Fc1cccc(C2N(Cc3ccc(N(CCCl)CCCl)cc3Cl)CCCN2Cc2ccc(N(CCCl)CCCl)cc2Cl)c1`, the growth inhibition in experiment [1] (setting [7]) is -28% (inactive); in experiment [1] (setting [8]), 92% (active); in experiment [1] (at 50.0 µM), 12.7% (inactive); in experiment [2] (setting [7]), 15% (inactive); in experiment [2] (setting [8]), 95% (active); in experiment [2] (at 50.0 µM), 54.5% (inactive). Besides, the growth inhibition in experiment [3] (setting [7]) was -3% (inactive); in experiment [3] (setting [8]) it was 95% (active); in experiment [3] (at 50.0 µM) it was -18.4% (inactive); in experiment [4] (setting [7]) it was -5% (inactive); in experiment [4] (setting [8]), 93% (active); in experiment [4] (at 50.0 µM), -6.1% (inactive). Besides, the growth inhibition is -2% (inactive) in experiment [5] (setting [7]); 92% (active) in experiment [5] (setting [8]); 83.2% (active) in experiment [5] (at 50.0 µM); 6% (inactive) in experiment [6] (setting [7]); 94% (active) in experiment [6] (setting [8]); 9.15% (inactive) in experiment [6] (at 50.0 µM).
Take `c1cc[c]([Sn]([c]2ccccc2)([c]2ccccc2)[c]2ccccc2)cc1`: the growth inhibition in experiment [1] (setting [7]) was -2% (inactive); in experiment [1] (setting [8]), -3% (inactive); in experiment [1] (at 50.0 µM) it was 60.2% (inactive); in experiment [2] (setting [7]), -3% (inactive); in experiment [2] (setting [8]), 1% (inactive); in experiment [2] (at 50.0 µM), 53.4% (inactive). Also, the growth inhibition in experiment [3] (setting [7]) was 0% (inactive); in experiment [3] (setting [8]) it was -2% (inactive); in experiment [3] (at 50.0 µM), 86.5% (active); in experiment [4] (setting [7]), -1% (inactive); in experiment [4] (setting [8]), -4% (inactive); in experiment [4] (at 50.0 µM), -20.4% (inactive). The growth inhibition is 2% (inactive) in experiment [5] (setting [7]); 2% (inactive) in experiment [5] (setting [8]); 46% (inactive) in experiment [5] (at 50.0 µM); 1% (inactive) in experiment [6] (setting [7]); -4% (inactive) in experiment [6] (setting [8]); 81.9% (active) in experiment [6] (at 50.0 µM).
